# From PubChem BioAssay
# L3MBTL1 inh – blocks human L3MBTL1; AlphaScreen L3MBTL1–H3K9me1 peptide binding; Potency, µM (titrated, usually from 57.1 µM), without a hit: at the highest dose activity, negative = inhibition, most hits filed as inhibitors; 230,000 tested, 0.66% active; note: % is set by controls: 0 for no effect and ±100 for the full control effect; nearly all actives have a fitted effect of over 60% in size
#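 L3MBTL1 50 nM + b-AHA-H3(1-15)K9me1 75 nM, 30 min RT; compound added, 30 min RT; streptavidin donor/Ni-chelate acceptor beads 10 ug/mL each final, 30 min RT dark; AlphaScreen read.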
# HP1b binding inh – inhibitors of HP1-beta chromodomain binding to methylated histone tails. AlphaScreen HP1-beta / biotin-H3K9me3 peptide binding. Potency, µM (top dose mostly 114 µM), for inactives: at the top dose activity change, negative = inhibition, usual class: inhibitors. 390,000 tested, 0.56% active; note: nearly all actives have a fitted effect of over 70% in size
# Target sequence (P83916 whole entry, looked up): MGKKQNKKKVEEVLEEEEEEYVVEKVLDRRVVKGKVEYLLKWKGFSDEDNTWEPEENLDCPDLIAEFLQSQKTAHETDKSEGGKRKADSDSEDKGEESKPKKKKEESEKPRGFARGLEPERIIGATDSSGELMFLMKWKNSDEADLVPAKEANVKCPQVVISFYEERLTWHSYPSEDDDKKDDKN
#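 HP1-beta protein (50 nM final) preincubated 30 min at room temperature with biotinylated H3(1-18)K9me3 peptide (50 nM) in PBS pH 7.4, 0.01% Tween-20, then compound added for 30 min. AlphaScreen streptavidin donor/nickel chelate acceptor beads (10 ug/mL final), 30 min dark, luminescence read.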
# JMJD2A Tudor – blocks the human JMJD2A Tudor domain; O75164; AlphaScreen JMJD2A-Tudor / H3K4me3 peptide binding; Potency, µM (series often up to 114 µM), without a hit: top-dose activity change, negative = inhibition, most hits filed as inhibitors; 390,000 tested, 4.4% active; AID 504339; note: % is set by controls: 0 for no effect and ±100 for the full control effect; nearly all actives have a fitted effect of over 50% in size
# BAZ2B inh – blocks human BAZ2B. AlphaScreen BAZ2B-H3K14Ac peptide displacement. Potency, µM (series often up to 114 µM), for inactives: at the top dose activity change, negative = inhibition, most hits filed as inhibitors. 360,000 tested, 4.4% active. AID 504333; note: % is set by controls: 0 for no effect and ±100 for the full control effect; nearly all actives have a fitted effect of over 60% in size
#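 BAZ2B 50 nM plus b-H3(5-23)K14Ac 50 nM, PBS pH 7.4/0.01% Tween-20, 30 min RT; compound added (max 110 uM), 30 min RT; streptavidin donor/Ni-chelate acceptor beads 10 ug/mL final, 20 min dark; AlphaScreen read.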
# Sfp PPTase inh – inhibitors of Bacillus subtilis Sfp phosphopantetheinyl transferase | Q9F4F7 | Biochemical Sfp PPTase activity, qHTS | Potency, µM, for the others: largest response in the series, negative = inhibition, hits mostly inhibitors | 310,000 tested, 3.5% active | AID 1490;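 note: the enzyme is Sfp with the accession as filed and its product quenches rhodamine fluorescence; 0% = enzyme reaction without inhibitor and -100% = no enzyme wells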
#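 Buffer: 50 mM Hepes-Na pH 7.6, 10 mM MgCl2, 0.01% Nonidet P-40, 0.01% BSA. Enzyme 15 nM, pre-exposed to compound 15 min; substrates then added and fluorescence change tracked over 30 min.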
# G9a block – blocks human histone lysine methyltransferase G9a | G9a H3K9 monomethylation, AlphaScreen, 2 h | Potency, µM (doses to about 102 µM), inactives show at the highest dose activity, negative = inhibition, actives largely listed as inhibitors | 350,000 tested, 8.8% active; note: % is set by controls: 0 for no effect and ±100 for the full control effect; nearly all actives have a fitted effect of over 75% in size
# Target sequence (Q96KQ7 913-1193 limits assumed): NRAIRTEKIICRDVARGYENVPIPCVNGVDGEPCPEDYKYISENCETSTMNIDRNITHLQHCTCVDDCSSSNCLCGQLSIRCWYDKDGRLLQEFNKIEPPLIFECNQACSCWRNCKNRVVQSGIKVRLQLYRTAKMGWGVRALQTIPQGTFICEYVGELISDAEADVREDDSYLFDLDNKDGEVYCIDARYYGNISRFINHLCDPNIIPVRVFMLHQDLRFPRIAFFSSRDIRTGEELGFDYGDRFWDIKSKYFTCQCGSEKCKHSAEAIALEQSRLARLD
#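 Signal arises when biotinylated H3K9 peptide, once monomethylated, bridges streptavidin donor and antibody-captured acceptor beads. Enzyme at 20 nM was preincubated 15 min with test compounds; peptide 500 nM and SAM 20 uM then reacted for 2 h.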
# The depositor's hits bear a star; ? = inconclusive; · = no result given; ! = not active in a repeat; [ ] = remark or other dose. Most compounds without a hit are left out; they make up all but 12% or so of the library. Calls come from the whole dose curve; as a rule, active = well fitted curve in the direction sought with a large enough effect; inconclusive = small, poorly fitted or top-dose-only effect, or another doubt; inactive = no such curve, though single readings can be large; an effect the other way counts as inactive or inconclusive. Potency is the fitted concentration of half-maximal effect.
SMILES,L3MBTL1 inh,HP1b binding inh,JMJD2A Tudor,BAZ2B inh,Sfp PPTase inh,G9a block
Cc1c(C)c2c(c(C)c1O)CCC(C)(COc1ccc(Cc3sc(=O)[nH]c3O)cc1)O2 (centres undefined),·,·,·,·,0%,?
Cc1nc2cnc(N3CCNCC3)nc2n(-c2ccccc2)c1=O,·,·,·,·,21%,-10%[12.7 µM]
CCc1cccc(CC)c1NC(=O)CN1CCN(S(=O)(=O)c2ccccc2)CC1,·,8%,-10%,-15%,5%,45µM*
Cc1ccc(-c2nnn(CC(=O)N(Cc3cccs3)C(C(=O)NC(C)(C)C)c3ccc(C)o3)n2)o1 (centres undefined),-9%,20%,-7%,-3%,-26%,?
Nc1c(-c2nc(-c3ccc(Cl)cc3)cs2)c2ccccn2c1C(=O)c1ccc2c(c1)OCO2,·,33%,-10%,3%,·,38%[59 µM]
Cc1ccc(Nc2nc(-c3sc(N)nc3C)cs2)cc1,-9%,?,50µM*,40µM*,?,·
CC(=O)Nc1ccn(C2OC(C(COC(C)=O)NC(=O)C(C)NC(=O)OC(C)(C)C)C(OC(C)=O)C2OC(C)=O)c(=O)n1 (centres undefined),·,20%,-14%,·,4%,·
O=C(CNCC1CCCO1)N1CCN(S(=O)(=O)c2ccc3ccccc3c2)CC1 (centres undefined),·,-35%,7.9µM*,56µM*,-11%,?
Cc1nc(NS(=O)(=O)c2ccc(Cl)s2)c2c3c(sc2n1)CCCC3,·,18%,-26%,-29%,23%,50µM*
CSc1ccc(/C=N/n2c(COc3ccccc3)n[nH]c2=S)cc1,·,?,?,?,-16%,22µM*
CCOc1cccc(CC(=O)NCc2ccc3c(c2)CCN3C(C)=O)c1OCC,·,23%,-14%,1%,·,5%[59 µM]
O=C(Nc1cccc(C(=O)O)c1)Nc1ccccc1Cl,11%,36%,1%,-3%,5%,-5%
CCOc1ccc(S(=O)(=O)Nc2cccc(OC)c2)c2cccnc12,·,22%,-22%,-19%,·,0%[59 µM]
CCCCc1cc2c(cn1)C(=O)C(C)(OC(C)=O)C(=O)C2 (centres undefined),·,·,·,·,15%,·
CC(C)c1ccccc1NC(=O)CCCC(=O)O,-6%,18%,-7%,-2%,6%,11%[59 µM]
CC(C)COc1ccc(C(=O)Nc2nnc(S(=O)(=O)N(C)Cc3ccco3)s2)cc1,·,11%,-18%,-3%,·,-28%[59 µM]
Cc1cnc(CNc2ccnc(-c3ccccc3C)n2)cn1,·,·,·,·,10%,8%[0.501 µM]
CCCCC(CC)COC(=O)CC(C(=O)OCC(CC)CCCC)S(=O)(=O)O (centres undefined),·,·,·,·,-14%,·
CC(=O)C1=C(C)OC(N)=C(C#N)C1c1cccc2ccccc12 (centres undefined),4%,1%,-14%,-15%,-25%,·
COC(=O)c1oc2ccc(Br)cc2c1-n1cccc1,-3%,21%,-29%,-1%,-26%,16%[59 µM]
CCOC(=O)CCCCC(=O)c1[nH]c(=O)[nH]c1CSc1nc2ccccc2[nH]1,13µM*,21%,79µM*,?,-12%,1.6µM*
O=[N+]([O-])c1ccc(Cl)c(C2Nc3cccc4cccc(c34)N2)c1,?,?,25µM*,18µM*,?,13µM*
CCOC(=O)c1sc(NC(=O)c2cc3nc(-c4ccc(Br)cc4)cc(C(F)(F)F)n3n2)c(C(=O)OCC)c1C,·,26%,-7%,-13%,·,-41%[59 µM]
CC(C)Sc1nc(N2CCOCC2)c2c(c1C#N)CC(C)(C)N(C)C2,·,-10%,11µM*,-8%,-8%,-14%[12.7 µM]
O=C(Cn1c(=O)c2sccc2n(CC(=O)Nc2ccc(Cl)cc2Cl)c1=O)NCCc1ccccc1,·,23%,-12%,0%,·,27%[59 µM]
SMILES,L3MBTL1 inh,HP1b binding inh,JMJD2A Tudor,BAZ2B inh,Sfp PPTase inh,G9a block
O=[N+]([O-])c1cccc(/C([O-])=C(/C(=S)Nc2cccc3ccccc23)[n+]2ccccc2)c1,-27%,?,?,-36%,35µM*,5.6µM*
COc1ccc(OC)c(C2CC(=O)N3CN(c4cccc(Cl)c4C)CSC3=C2C#N)c1 (centres undefined),·,?,18µM*,32µM*,3.5µM*,1.4µM*
O=[N+]([O-])c1cc(/C=N/n2c(-c3ccncc3)n[nH]c2=S)ccc1Cl,-28%,6%,?,?,-21%,·
Cc1c2cnn(CC(=O)N3CCN(c4ccc(F)cc4)CC3)c(=O)c2c(C)n1Cc1ccccc1F,·,-2%,?,?,·,-20%[59 µM]
O=[N+]([O-])c1ccc(/C=N/n2c(C3CCCCC3)n[nH]c2=S)cc1,-4%,-1%,89µM*,-30%,-8%,?
COCCCNC(=O)c1oc2c(c1C)-c1nn(Cc3ccccc3Cl)cc1CC2,·,11%,-22%,-17%,·,-8%[59 µM]
O=C(NCC1CCCO1)c1cc(S(=O)(=O)N2CCCCC2)ccc1Cl (centres undefined),1%,35%,-8%,56µM*,·,8%[12.7 µM]
COc1ccccc1N1CCN(S(=O)(=O)c2ccc(-n3cnnn3)c(C)c2)CC1,-2%,26%,-17%[57.1 µM],4%,4%,?
CCCCN1C(=O)C(NC(C)=O)c2cc(Br)ccc21 (centres undefined),·,37%,-2%[57.1 µM],-8%,-1%,2.5µM*
COc1cccc(-c2nc(N3CC(C)CC(C)C3)c3ccccc3n2)c1O (centres undefined),-7%,?,?,?,?,35µM*
Cn1cccc1-c1nc2ccc(NC(=O)c3cccs3)cc2[nH]1,-10%,50µM*,56µM*,35µM*,-4%,?
O=C(O)c1cc(Cl)ccc1-c1ccc(/C=C/c2cc(C(F)(F)F)[nH]c(=O)n2)o1,?,-3%,-12%,-25%,-21%,?
CCCN(C(=O)CSCc1c(C)noc1C)c1c(N)n(Cc2ccccc2)c(=O)[nH]c1=O,-4%,-14%,-15%,3%,·,45µM*
NC(=O)c1oc2ccccc2c1NC(=O)C1CC(=O)N(c2ccccc2)C1 (centres undefined),4%,29%,-12%,0%,·,45µM*
Cc1cc(N=Nc2ccc(Cl)cc2)cc(CN2CCCC2)c1O,?,20µM*,28µM*,10µM*,-12%,·
CN(CCCC(=O)Nc1ccc(Br)cc1F)S(=O)(=O)c1ccccc1,·,18%,1%,0%,-13%,35µM*
CC(=O)NC1C(c2nc3ccccc3s2)=C(c2ccccc2)C(=O)N1c1ccc(C)cc1 (centres undefined),·,?,?,-37%,15%,50µM*
O=C(OCC(=O)N1CCOCC1)c1ccc2c(c1)OCCO2,2%,47%,-4%,4%,14%,-1%
CCOC(=O)C1=C(C)NC(C)=C(C(=O)OCC)C1c1cn(-c2ccccc2)nc1-c1ccco1,·,33%,-6%[11.4 µM],-4%,26%,2%[12.7 µM]
